# Measured values from PubChem BioAssay (NCI).
# About 79,000 compounds went through this panel and 15% of them were active in at least one assay; those are over-represented in the sample as a whole. Values without a mark were called inactive. Active and inactive are the calls of the source. Rule as the data show it: active = growth inhibition above about 70%; inactive = the rest.
# Experiment: NCI Yeast Anticancer Drug Screen. Data for the rad50 strain (AID 155);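 also: 0% = growth of vehicle-only cultures of the same strain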
# Details: S. cerevisiae rad50 strain growth inhibition; at 50.0 µM; stronger effect = higher value
# Outline: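 Vehicle-treated cultures provide the reference for the growth inhibition reported for compound-exposed, repair-deficient yeast.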
row,Structure (SMILES),growth inhibition
1,CC1CC(C(=O)OC2OC(COC3OC(CO)C(OC4OC(C)C(O)C(O)C4O)C(O)C3O)C(O)C(O)C2O)C2CCC3(C)C(=CCC4(C)C3CCC3C(C)(CO)C(O)C(O)CC34C)C2C1C (stereo unspecified),60.1%
2,CC1CC2(OC2C)C(=O)OC2CCN(C)C/C=C(/COC(=O)C1(C)O)C2=O (stereo unspecified),2.3%
3,CC(C)CCCC(C)[C@H]1CC[C@H]2[C@@H]3CC[C@H]4C[C@@H](CCC=C(c5cc(Cl)c(O)c(C(=O)O)c5)c5cc(Cl)c(O)c(C(=O)O)c5)CC[C@]4(C)[C@H]3CC[C@]12C (stereo partly specified) (tested in a mixture with another compound),0.95%
4,COC(=O)c1cnn2c1n[n+]([O-])c1ccccc12,-36.3%
5,CC(C)/C(Cl)=N/OC(=O)Nc1cccc(C(F)(F)F)c1,35.7%
6,COc1ccc2cc1Oc1ccc(cc1)CC1c3cc(OC)c(cc3CCN1C)Oc1c(OC)c(OC)cc3c1C(C2)N(C)CC3 (stereo unspecified),-4.6%
7,CC(=O)c1ccc(NC(=O)/C(CC(=O)/C=C/c2ccccc2)=N/NC(N)=S)cc1,37.1%
8,COC(=O)C(=O)C(C(=O)C(=O)Nc1ccc(Cl)c(Cl)c1)c1nc2ccc(C(=O)c3ccccc3)cc2[nH]c1=O (stereo unspecified),6.8%
9,CC(C)=CCc1cc(C2COc3cc4c(c(O)c3C2=O)C=CC(C)(C)O4)c(O)cc1O (stereo unspecified),91.3% (active)
10,O=C1c2ccccc2-c2c1c1ccccc1c(=O)n2-c1cccnc1,63.5%
11,N=C1N=C(N)CS1,2.6%
12,CCCCCCCCCC(=O)CC(=O)c1c(O)cc(O)cc1O,87.8% (active)
13,CC12CCC(CC1)C(C)(C)O2,-1.95%
14,COc1cc2c3cc1Oc1c(OC)c(OC)cc4c1C(Cc1ccc(O)c(c1)-c1cc(ccc1OC)CC3N(C)CC2)N(C)CC4 (stereo unspecified),-1.25%
15,C=C1C(=O)OC2CC(C)C3(O)CCC(=O)C3(C)CC12 (stereo unspecified),-14.8%
16,CNC(=S)c1nnsc1N,1.7%
17,Cc1ccc(/C=N/Nc2nncc3ccccc23)s1,14.8%
18,COc1ccc(-c2coc3c4c(ccc3c2=O)OCO4)cc1OC,3.6%
19,Cc1ccc(OCC2OC(n3cnc4c(Cl)nc(Cl)nc43)CC2Oc2ccc(C)cc2)cc1 (stereo unspecified),-20.4%

row,Structure (SMILES),growth inhibition
1,NNc1[nH]c(=S)[nH]c1C(N)=O,-29.6%
2,CCOC(=O)C(=O)C(CCC(=O)c1ccc2ccccc2c1O)C(=O)OCC (stereo unspecified),2.6%
3,Cc1ccc(C)c(NC(=O)/C(=N\N)C(c2cnc3ccc([N+](=O)[O-])cc3n2)[N+](=O)[O-])c1 (stereo unspecified),42.5%
4,CC1C2(C)OC(=N)C(C#N)(C(c3cccc([N+](=O)[O-])c3)O2)C1(C#N)C#N (stereo unspecified),8.15%
5,Cn1c2c(c3ccccc3c1=O)C(=O)c1ccccc1-2,43%
6,C[N+](C)(CCNC(=O)c1cccc2cc3ccccc3nc12)Cc1ccc([N+](=O)[O-])s1,-13.4%
7,CCC(=O)C(CC)c1cccc(OC)c1 (stereo unspecified),16.6%
8,COc1c2c(c3c(c1OC)c(=O)c1ccccc1n3C)OCO2,6.25%
9,CC/C(Cl)=N\OC(=O)Nc1ccc(OC)cc1,-5.35%
10,O=C(O)CCCC(=O)Nn1c(Cc2ccc(Cl)cc2)n[nH]c1=O,7.75%
11,CC1OC23CCCCC2C(C#N)(C#N)C1(C#N)C(=N)O3 (stereo unspecified),3.65%
12,N#CC1(C#N)C2CCCCC23OC(=N)C1(C#N)C(c1ccco1)O3 (stereo unspecified),15.8%
13,CNC(=S)/C(=N\Nc1nc[nH]c1C(N)=O)C(N)=S,-3.7%
14,COC(=O)C(C(=O)C(=O)NC1Nc2ccc(C)cc2S1)c1nc2ccc(Cl)cc2[nH]c1=O (stereo unspecified),18.2%
15,O=C(O)c1n[nH]nc1Cl,-5.9%
16,CSc1nc(Br)nc2ncn(C3CC(Oc4ccc(C)cc4)C(COc4ccc(C)cc4)O3)c12 (stereo unspecified),16.7%
17,CC(C)O/N=C/c1cc(NC(=S)OC(C)C)ccc1Cl,2.35%
18,Cc1ccc(OCC2OC(n3cnc4nc(N)nc(Cl)c43)CC2Oc2ccc(C)cc2)cc1 (stereo unspecified),20.2%
19,COc1ccc(C)cc1NC(=S)C#N,12.6%

# Experiment: NCI Yeast Anticancer Drug Screen. Data for the mec2-1 strain (AID 157)
# Details: S. cerevisiae mec2-1 strain, at 50.0 µM, stronger effect = higher value
# Outline: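 Growth inhibition is read against vehicle-treated controls after compound exposure of the mec2-1 yeast strain, which is defective in DNA damage repair or cell cycle control.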
row,Structure (SMILES),growth inhibition
1,CC1CC(C(=O)OC2OC(COC3OC(CO)C(OC4OC(C)C(O)C(O)C4O)C(O)C3O)C(O)C(O)C2O)C2CCC3(C)C(=CCC4(C)C3CCC3C(C)(CO)C(O)C(O)CC34C)C2C1C (stereo unspecified),68.1%
2,CC1CC2(OC2C)C(=O)OC2CCN(C)C/C=C(/COC(=O)C1(C)O)C2=O (stereo unspecified),7.05%
3,CC(C)CCCC(C)[C@H]1CC[C@H]2[C@@H]3CC[C@H]4C[C@@H](CCC=C(c5cc(Cl)c(O)c(C(=O)O)c5)c5cc(Cl)c(O)c(C(=O)O)c5)CC[C@]4(C)[C@H]3CC[C@]12C (stereo partly specified) (tested in a mixture with another compound),22.4%
4,COC(=O)c1cnn2c1n[n+]([O-])c1ccccc12,-36%
5,CC(C)/C(Cl)=N/OC(=O)Nc1cccc(C(F)(F)F)c1,38.3%
6,COc1ccc2cc1Oc1ccc(cc1)CC1c3cc(OC)c(cc3CCN1C)Oc1c(OC)c(OC)cc3c1C(C2)N(C)CC3 (stereo unspecified),-15.7%
7,CC(=O)c1ccc(NC(=O)/C(CC(=O)/C=C/c2ccccc2)=N/NC(N)=S)cc1,-32.4%
8,COC(=O)C(=O)C(C(=O)C(=O)Nc1ccc(Cl)c(Cl)c1)c1nc2ccc(C(=O)c3ccccc3)cc2[nH]c1=O (stereo unspecified),-9.65%
9,CC(C)=CCc1cc(C2COc3cc4c(c(O)c3C2=O)C=CC(C)(C)O4)c(O)cc1O (stereo unspecified),93% (active)
10,O=C1c2ccccc2-c2c1c1ccccc1c(=O)n2-c1cccnc1,6.95%
11,N=C1N=C(N)CS1,-10%
12,CCCCCCCCCC(=O)CC(=O)c1c(O)cc(O)cc1O,91.3% (active)
13,CC12CCC(CC1)C(C)(C)O2,3.3%
14,COc1cc2c3cc1Oc1c(OC)c(OC)cc4c1C(Cc1ccc(O)c(c1)-c1cc(ccc1OC)CC3N(C)CC2)N(C)CC4 (stereo unspecified),-6.75%
15,C=C1C(=O)OC2CC(C)C3(O)CCC(=O)C3(C)CC12 (stereo unspecified),-24.9%
16,CNC(=S)c1nnsc1N,-0.8%
17,Cc1ccc(/C=N/Nc2nncc3ccccc23)s1,16.1%
18,COc1ccc(-c2coc3c4c(ccc3c2=O)OCO4)cc1OC,-13.4%
19,Cc1ccc(OCC2OC(n3cnc4c(Cl)nc(Cl)nc43)CC2Oc2ccc(C)cc2)cc1 (stereo unspecified),-21.6%

row,Structure (SMILES),growth inhibition
1,NNc1[nH]c(=S)[nH]c1C(N)=O,-8.5%
2,CCOC(=O)C(=O)C(CCC(=O)c1ccc2ccccc2c1O)C(=O)OCC (stereo unspecified),-1.65%
3,Cc1ccc(C)c(NC(=O)/C(=N\N)C(c2cnc3ccc([N+](=O)[O-])cc3n2)[N+](=O)[O-])c1 (stereo unspecified),27.2%
4,CC1C2(C)OC(=N)C(C#N)(C(c3cccc([N+](=O)[O-])c3)O2)C1(C#N)C#N (stereo unspecified),1.55%
5,Cn1c2c(c3ccccc3c1=O)C(=O)c1ccccc1-2,-14.2%
6,C[N+](C)(CCNC(=O)c1cccc2cc3ccccc3nc12)Cc1ccc([N+](=O)[O-])s1,-37.2%
7,CCC(=O)C(CC)c1cccc(OC)c1 (stereo unspecified),-3.8%
8,COc1c2c(c3c(c1OC)c(=O)c1ccccc1n3C)OCO2,10.8%
9,CC/C(Cl)=N\OC(=O)Nc1ccc(OC)cc1,-16.1%
10,O=C(O)CCCC(=O)Nn1c(Cc2ccc(Cl)cc2)n[nH]c1=O,-13.1%
11,CC1OC23CCCCC2C(C#N)(C#N)C1(C#N)C(=N)O3 (stereo unspecified),9.5%
12,N#CC1(C#N)C2CCCCC23OC(=N)C1(C#N)C(c1ccco1)O3 (stereo unspecified),19.7%
13,CNC(=S)/C(=N\Nc1nc[nH]c1C(N)=O)C(N)=S,7.85%
14,COC(=O)C(C(=O)C(=O)NC1Nc2ccc(C)cc2S1)c1nc2ccc(Cl)cc2[nH]c1=O (stereo unspecified),-12.3%
15,O=C(O)c1n[nH]nc1Cl,0.7%
16,CSc1nc(Br)nc2ncn(C3CC(Oc4ccc(C)cc4)C(COc4ccc(C)cc4)O3)c12 (stereo unspecified),1.7%
17,CC(C)O/N=C/c1cc(NC(=S)OC(C)C)ccc1Cl,-8.75%
18,Cc1ccc(OCC2OC(n3cnc4nc(N)nc(Cl)c43)CC2Oc2ccc(C)cc2)cc1 (stereo unspecified),28.4%
19,COc1ccc(C)cc1NC(=S)C#N,-1.2%
